Hits are enriched below; roughly 10% of the tested compounds scored in any of these assays.
NIH3T3 tox – cytotoxic compounds in NIH 3T3 cells. 94,000 compounds, 4.3% hits. Potency, µM (doses to about 96.7 µM), for inactives: at the highest dose activity change, negative = cytotoxicity, most hits filed as inhibitors. NIH 3T3 viability, CellTiter-Glo ATP luminescence, 48-72 h; further: nearly all actives have a fitted effect of over 55% in size
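NIH 3T3 cells at 400 cells/well received 23 nL of compound by pintool and were incubated 48 or 72 h at 37 °C. Viability was read as ATP-coupled CellTiter-Glo luminescence.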
GPT2 inh – GPT2 alanine aminotransferase inhibition; Q8TD30; Recombinant GPT2, coupled pyruvate oxidase/HRP Amplex Red fluorescence; Potency, µM (top dose mostly 57.7 µM), for inactives: top-dose activity change, negative = inhibition, usual class: inhibitors; 100,000 compounds, 0.25% hits; AID 1671188; further: nearly all actives have a fitted effect of over 60% in size
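GPT2 10ng/uL, a-KG 250uM, L-Ala 2mM, HEPES pH7.5 + 0.0001% Tween; 30 min RT. Then Amplex mix (PO/HRP/ThPP), 30 min RT dark, fluorescence. AOA 50uM used as positive control.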
HEK293 tox – HEK 293 cell cytotoxicity; HEK 293 viability, ATP luminescence (CellTiter-Glo), 48-72 h; Potency, µM (series often up to 115 µM), inactives show at the top dose activity change, negative = cytotoxicity, hits mostly inhibitors; 94,000 compounds, 6.6% hits; AID 1345083; further: nearly all actives have a fitted effect of over 60% in size
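250 HEK 293 cells/well; compound by pintool; incubated 48 or 72 hr at 37 degree Celsius; CellTiter-Glo added, 10 min RT, luminescence imaged.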
NPR1 antag – blocks ANP-stimulated signaling of human Npr1 receptor. P16066. HEK293 hNpr1 GloSensor cGMP, ANP-stimulated luminescence. Potency, µM (doses to about 46.3 µM), without a hit: top-dose activity change, negative = inhibition, most hits filed as inhibitors. 76,000 compounds, 1.6% hits; calls by dose curve; further: nearly all actives have a fitted effect of over 60% in size
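HEK293 cells stably expressing human Npr1 and cGMP GloSensor pGS-40F, loaded 2 h with 2% GloSensor reagent, given compound 30 min at room temperature. Luminescence read before and 20 min after 0.1 nM hNppA.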
Luciferase inh – Photinus pyralis luciferase inhibition; AID 1347043; purified P. pyralis luciferase, luminescence, biochemical; 76,000 compounds, 2.5% hits; Potency, µM (highest dose often 115 µM), hits mostly inhibitors; P08659; further: nearly all actives have a fitted effect of over 65% in size
Target sequence (P08659 whole entry, looked up): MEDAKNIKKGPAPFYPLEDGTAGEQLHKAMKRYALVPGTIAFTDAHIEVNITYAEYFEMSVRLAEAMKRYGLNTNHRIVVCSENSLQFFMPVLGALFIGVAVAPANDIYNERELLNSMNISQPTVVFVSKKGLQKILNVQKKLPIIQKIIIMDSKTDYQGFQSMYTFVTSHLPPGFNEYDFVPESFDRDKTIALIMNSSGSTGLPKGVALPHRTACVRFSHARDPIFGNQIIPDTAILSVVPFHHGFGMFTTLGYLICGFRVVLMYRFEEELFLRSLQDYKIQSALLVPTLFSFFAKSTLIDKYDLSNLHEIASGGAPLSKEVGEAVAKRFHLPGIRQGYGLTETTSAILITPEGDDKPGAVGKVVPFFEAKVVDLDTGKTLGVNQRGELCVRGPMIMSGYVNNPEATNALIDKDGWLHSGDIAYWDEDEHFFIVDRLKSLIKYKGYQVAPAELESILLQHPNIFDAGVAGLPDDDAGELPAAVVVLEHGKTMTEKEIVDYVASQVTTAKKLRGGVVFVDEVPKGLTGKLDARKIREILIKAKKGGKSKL
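Purified P. pyralis luciferase (10nM final) in 50mM Tris acetate pH 7.5, 10mM Mg acetate, 0.01% Tween-20, 0.05% BSA with 10uM D-luciferin and 10uM ATP. Compounds titrated qHTS. Luminescence imaged on CCD.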
Numbers without * were called inactive; [ ] = dose if it differs, or a comment. Unless noted, the call rests on the fitted dose curve; in most records, active means well fitted curve in the direction sought with a large enough effect; inconclusive means small, poorly fitted or top-dose-only effect, or another doubt; inactive means no such curve, though single readings can be large; an effect the other way counts as inactive or inconclusive. On the % scale 0 is the no-effect control and ±100 the full control effect; potency means the concentration at half of the fitted maximal effect.

Screening CC(C)C[C@@H]1N[C@H](C(=O)NCCCn2ccnc2)Cc2c[nH]c3cccc1c23 returned NIH3T3 tox inconclusive, GPT2 inh -23.9%[88.5 µM], HEK293 tox inconclusive, NPR1 antag 1.5%[70.6 µM] and Luciferase inh inactive.
`COc1ccc(-c2[nH]nc3ncc(C(=O)N4CC(O)C4)nc23)c(C)c1` gave NIH3T3 tox 7.94µM*, GPT2 inh 0.7%[88.5 µM], HEK293 tox inconclusive, NPR1 antag -2.7%[70.6 µM] and Luciferase inh inactive.
`Cc1ccccc1-c1nccc2c(=O)cc(-c3ccncc3)oc12` gave NIH3T3 tox inconclusive, GPT2 inh -8.9%[88.5 µM], HEK293 tox 100µM*, NPR1 antag 5.9%[70.6 µM] and Luciferase inh inactive.
Screening Cc1cc(CNC(=O)c2ccc(S(=O)(=O)NCC(F)F)cc2)on1 returned NIH3T3 tox -12.3%, GPT2 inh inactive, HEK293 tox -14.5%, NPR1 antag -2.1% and Luciferase inh inactive.
`COc1cccc(C(=O)N(C)Cc2ccc(F)cc2)c1` gave NIH3T3 tox -18.9%[138 µM], GPT2 inh -7.7%[88.5 µM], HEK293 tox -27.6%[172 µM], NPR1 antag 0.0%[70.6 µM] and Luciferase inh inactive.
CCCc1cc(CNC(=O)c2ccc(N3C[C@@H](C)O[C@@H](C)C3)nc2)on1 was read as NIH3T3 tox -20.3%, GPT2 inh -4.8%, HEK293 tox 4.6%, NPR1 antag 0.8% and Luciferase inh inactive.
For COc1cccc(-c2ccc(CN3CCCC(NC(=O)c4ccccc4Cl)C3)cc2)c1 (stereo not given) the results were NIH3T3 tox 28.2µM*, GPT2 inh -9.0% and HEK293 tox 20µM*.
CN(Cc1cccc(-n2cccn2)c1)Cc1nc(-c2cccs2)no1 was read as NIH3T3 tox -23.6%, GPT2 inh 0.5%, HEK293 tox 79.4µM*, NPR1 antag -8.1% and Luciferase inh inactive.
`CC(=O)N1CCN(c2ccnc(-c3nnc(C)n3-c3ccccc3)c2)CC1` gave NIH3T3 tox 89.1µM*, GPT2 inh -3.8%[88.5 µM], HEK293 tox 1.8%[172 µM], NPR1 antag -0.5%[70.6 µM] and Luciferase inh inactive.
For Oc1ccccc1CN1C[C@H](O)C[C@H]1c1nc(-c2ccccc2)no1 the results were NIH3T3 tox inconclusive, GPT2 inh inactive, HEK293 tox inconclusive, NPR1 antag 0.2%[70.6 µM] and Luciferase inh inactive.
CC(C)C[C@@H](NC(=O)C1=C[C@@H](NC(=O)c2ccc(F)c(Cl)c2)[C@@H](O)[C@H](O)C1)C(N)=O was read as NIH3T3 tox 0.6%, GPT2 inh 3.3%, HEK293 tox inactive, NPR1 antag 3.1% and Luciferase inh inactive.
`CCNC(=O)N1CC[C@H]2CC(=O)N([C@H](C(N)=O)C(C)C)CC[C@H]2C1` gave NIH3T3 tox -1.8%[174 µM], GPT2 inh 1.3%[88.5 µM], HEK293 tox -12.2%[172 µM], NPR1 antag 1.0%[70.6 µM] and Luciferase inh inactive.
`Cc1noc(C)c1[S+](=O)([O-])NC1CCN(c2nccc(Nc3ccccc3F)n2)CC1` gave NIH3T3 tox inconclusive, GPT2 inh inactive and HEK293 tox inconclusive.
`CC(=O)Nc1ccc(CN2CCC3(C2)C(=O)Nc2ccccc23)cc1` (stereo not given) gave NIH3T3 tox -3.1%[138 µM], GPT2 inh -26.4%[88.5 µM], HEK293 tox -22.4%[172 µM], NPR1 antag -4.4%[70.6 µM] and Luciferase inh inactive.
`CN1C(=O)CS(=O)(=O)C12CCN(C(=O)c1cc(F)ccc1F)CC2` gave NIH3T3 tox -14.4%, GPT2 inh inconclusive, HEK293 tox -0.5%, NPR1 antag 4.8% and Luciferase inh inactive.
COc1cc(-c2cnc3n[nH]c(-c4ccc(F)cc4C)c3n2)ccn1 was read as NIH3T3 tox inconclusive, GPT2 inh inactive, HEK293 tox 79.4µM*, NPR1 antag -4.9%[70.6 µM] and Luciferase inh inactive.
`CC(=O)Nc1ccc(C(=O)NC[C@@H]2C=C(C)[C@H](CC(=O)NCCN3CCOCC3)C[C@H]2C(C)C)cc1` gave NIH3T3 tox 2.2%, GPT2 inh inconclusive, HEK293 tox -9.7%, NPR1 antag 5.6% and Luciferase inh 44.7µM*.
`COc1ccc(C(=O)N2CCC(Oc3ccc(-c4noc(C(C)C)n4)cc3)C2)cc1` (stereo not given) gave NIH3T3 tox inconclusive, GPT2 inh -10.8%, HEK293 tox 39.8µM*, NPR1 antag inconclusive and Luciferase inh inactive.
Screening COc1ccc(C(=O)N2CCn3c(nnc3C3CC3)C2)cc1 returned NIH3T3 tox -3.3%[138 µM], GPT2 inh -4.9%[88.5 µM], HEK293 tox inactive, NPR1 antag -0.3%[70.6 µM] and Luciferase inh inactive.
`C#CCNC(=O)C[C@@H]1c2nc(NC(=O)c3ccc(C(C)(C)C)cc3)sc2C[C@@H]2[C@](C)(CO)[C@H](O)CC[C@]21C` gave NIH3T3 tox 31.6µM*, GPT2 inh 1.6%, HEK293 tox inconclusive, NPR1 antag -9.2% and Luciferase inh 35.5µM*.
Cc1cccc(-c2cccc(CN3CCC(NC(=O)c4ccccc4F)CC3)c2)c1 was read as NIH3T3 tox 39.8µM*, GPT2 inh 0.6% and HEK293 tox inconclusive.
Screening Cc1cccc(CN2CCCCCNC(=O)CC2c2ccccc2)c1 (stereo not given) returned NIH3T3 tox 39.8µM*, GPT2 inh -13.6%, HEK293 tox inconclusive, NPR1 antag -17.3% and Luciferase inh inactive.
Screening CCCn1cc(-c2ccncc2)cc1C(=O)N1CCN(c2ccccc2F)CC1 returned NIH3T3 tox inconclusive, GPT2 inh inactive, HEK293 tox 44.7µM*, NPR1 antag -19.9% and Luciferase inh inactive.
`COCC1CN(C(C)=O)CC12CCN(Cc1c[nH]c3ccc(OC)cc13)CC2` (stereo not given) gave NIH3T3 tox 0.7%, GPT2 inh -17.2%, HEK293 tox inactive, NPR1 antag -9.6% and Luciferase inh inactive.
Screening COC(=O)c1ccccc1NC(=O)N1CCC[C@@H](O)[C@H](NC(=O)c2ccc(OCc3c(C)noc3C)cc2)C1 returned NIH3T3 tox 39.8µM*, GPT2 inh -1.7%, HEK293 tox inconclusive, NPR1 antag -4.3% and Luciferase inh inactive.
`COc1ncc(-c2cc(C(=O)NCc3c(C)cc(C)[nH]c3=O)c3c(c2)N(C(C)C)CCO3)cn1` gave NIH3T3 tox -29.6%, GPT2 inh inactive, HEK293 tox inconclusive, NPR1 antag 4.0% and Luciferase inh inactive.
CC1=C[C@@H](CN2CCC(O)CC2)[C@H](C(C)C)C[C@H]1Cc1nnc(-c2ccncc2)o1 was read as NIH3T3 tox inconclusive, GPT2 inh inactive, HEK293 tox inconclusive, NPR1 antag 3.5%[70.6 µM] and Luciferase inh inactive.
Screening CCC(C)NC(=O)C1CCCN(Cc2cccc(-c3ccsc3)c2)C1 (stereo not given) returned NIH3T3 tox inconclusive and HEK293 tox 44.7µM*.
